Each structure is given as a SMILES string. Compounds without any hit were thinned out: in the full panel of roughly 83,000, 20% have a hit.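 Activity criterion: percent growth below 10, measured after cells in 96-well plates were exposed to a single compound concentration for 48 hours.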 Unmarked numbers belong to inactive results. Active and inactive are the calls of the source.

The text below walks through data of PubChem BioAssay (NCI).

Test systems include DU-145 prostate; K-562 leukemia; MALME-3M melanoma; MDA-MB-231 breast; RXF 393 renal; SF-268 CNS; SF-539 CNS; M14 melanoma; SF-295 CNS; UACC-257 melanoma.
Assay in all cases: NCI-60 one-dose screen, 48 h (100 = growth as untreated, 0 = no growth, -100 = all killed)
What all share (details): 10 µM unless noted

Consider `Cc1sc2nc3[nH]/c(=C\c4ccc(Cl)cc4)c(=O)n3c(=O)c2c1C`, for which the growth is 109% with DU-145 prostate; 101% in the assay with K-562 leukemia; 102% in the assay on MALME-3M melanoma; 111% with MDA-MB-231 breast; 99.5% in the assay on RXF 393 renal; 102% with SF-268 CNS. The growth in the assay with SF-539 CNS and in the assay on M14 melanoma was 103% throughout.
For the compound `CC(C)[C@H]1COC(=O)N1[C@@H]1C(=O)N([C@@H](CCC(=O)N2CCN(C3CCCC3)CC2)C(=O)N[C@@H]2CCCc3ccccc32)[C@@H]1/C=C/c1cccc(Br)c1`, the growth with DU-145 prostate was 40.5%; with K-562 leukemia, 41.9%; in the assay on MALME-3M melanoma, 13.1%; in the assay on MDA-MB-231 breast it was 26.3%; in the assay with RXF 393 renal it was 53.3%; in the assay on SF-268 CNS, 8.27% (active). Moreover, the growth was 51.5% in the assay with SF-295 CNS, -34.6% (active) with UACC-257 melanoma and 25.8% in the assay on M14 melanoma.
With `O=C1Nc2ccccc2/C1=C/C(=N/c1nnc(-c2ccccc2)s1)c1ccccc1`, the growth in the assay with DU-145 prostate is 34.4%; in the assay on K-562 leukemia it was 20.4%; with MALME-3M melanoma, 37.8%; in the assay on MDA-MB-231 breast, 54.5%; with RXF 393 renal, 27.1%; in the assay on SF-268 CNS it was 60.4%. The growth is 52.7% in the assay with SF-539 CNS and 75.7% with M14 melanoma.
With `COc1cnc2c(c1)C(=O)c1c-2n(CCCBr)c(=O)c2cc([N+](=O)[O-])ccc12`, the growth in the assay with DU-145 prostate was 7.11% (active); with K-562 leukemia it was 11.7%; with MALME-3M melanoma it was -2.44% (active); in the assay on MDA-MB-231 breast it was 24.3%; with RXF 393 renal it was -10.8% (active); with SF-268 CNS, 9.06% (active). Also, the results for the growth with SF-295 CNS, with UACC-257 melanoma and in the assay with M14 melanoma were -11.3% (active), -32.3% (active) and 3.34% (active), respectively.
In the case of `Clc1ccc(-c2nnc(COc3ccccc3Cl)o2)cc1`, the growth in the assay with DU-145 prostate was 95.6%; in the assay on K-562 leukemia, 74.7%; in the assay with MALME-3M melanoma, 72.4%; in the assay on MDA-MB-231 breast, 67.4%; with RXF 393 renal it was 46.9%; in the assay on SF-268 CNS, 75.5%. Further, the growth in the assay on SF-295 CNS was 89.8%; in the assay with UACC-257 melanoma it was 80.6%; in the assay with M14 melanoma, 76.4%.
In the case of `COc1ncc(-c2ccc3ncnc(Nc4cccc(Cl)c4)c3c2)cc1NS(C)(=O)=O`, the growth in the assay on DU-145 prostate was 27.4%; in the assay with K-562 leukemia, 56.3%; with MALME-3M melanoma, -2.69% (active); in the assay with MDA-MB-231 breast it was 43.8%; in the assay on RXF 393 renal it was 7.92% (active); in the assay with SF-268 CNS, 44.8%. Also, the growth in the assay on SF-295 CNS is 32.1%; in the assay with M14 melanoma it was 46.9%.
As for `C=C1CCC2C3(C)COC(C)(C)OC3CCC2(C)C1C/C=C1/C(=O)OCC1OC(C)=O` (centres undefined), the growth in the assay on DU-145 prostate is 42.4%; in the assay on K-562 leukemia, 9.82% (active); with MALME-3M melanoma it was 71.9%; in the assay on MDA-MB-231 breast, 86.2%; with RXF 393 renal, -53.8% (active); in the assay with SF-268 CNS, 63.4%. Besides, the figures for the growth in the assay on SF-295 CNS, in the assay with UACC-257 melanoma and with M14 melanoma were 116%, 20.2% and 19.3%, respectively.
As for `O=C(/C=C/c1ccc(Cl)cc1)/C=C/c1cc2ccccc2[nH]c1=O`, the growth was 79.3% in the assay on DU-145 prostate; 10.1% with K-562 leukemia; 14.3% with MALME-3M melanoma; 63.8% in the assay on MDA-MB-231 breast; 38.3% in the assay with RXF 393 renal; 45.2% in the assay with SF-268 CNS. The growth in the assay with SF-295 CNS is 102%; in the assay on UACC-257 melanoma it was 88.9%; in the assay on M14 melanoma, 60.3%.
Regarding `CCCCCCCCCCCCCCCCNCCC[C@@H](C)[C@H]1CC[C@H]2[C@@H]3[C@H](OCCCN)C[C@@H]4C[C@H](OCCCN)CC[C@]4(C)[C@H]3C[C@H](OCCCN)[C@]12C`, the growth is -82.2% (active) in the assay with DU-145 prostate; -34.7% (active) with K-562 leukemia; -60.7% (active) in the assay with MALME-3M melanoma; -98.2% (active) with MDA-MB-231 breast; -41.2% (active) in the assay on RXF 393 renal; -38.2% (active) in the assay on SF-268 CNS. In addition, the growth is -68% (active) in the assay with SF-539 CNS and -28.7% (active) with M14 melanoma.
Consider `O=C(/C=C/c1cc2ccccc2[nH]c1=O)/C=C/c1cc2ccccc2[nH]c1=O`, for which the growth in the assay on DU-145 prostate is 10.1%; in the assay with K-562 leukemia, 1.78% (active); with MALME-3M melanoma, -24.8% (active); with MDA-MB-231 breast, -6.36% (active); with RXF 393 renal, -91.8% (active); with SF-268 CNS, -36% (active). In addition, the growth was 4.04% (active) in the assay on SF-295 CNS, -31.9% (active) in the assay with UACC-257 melanoma and -45.4% (active) in the assay with M14 melanoma.
Turning to `O=C1Nc2ccccc2C12CC(c1ccc(Cl)cc1)=NN2` (centres undefined), the growth in the assay on DU-145 prostate was 115%; with K-562 leukemia it was 94.5%; in the assay with MALME-3M melanoma, 105%; in the assay on MDA-MB-231 breast it was 89.8%; in the assay with RXF 393 renal it was 99.4%; with SF-268 CNS it was 106%. The growth is 99.2% in the assay on SF-539 CNS and 98.7% in the assay with M14 melanoma.
On to `COc1cnc2c(c1)C(=O)c1c-2n(CCCN2CCCC2)c(=O)c2cc([N+](=O)[O-])ccc12`, for which the growth is 3.15% (active) in the assay with DU-145 prostate; -12.1% (active) with K-562 leukemia; -20.2% (active) in the assay on MALME-3M melanoma; -49.1% (active) in the assay with MDA-MB-231 breast; -88.7% (active) in the assay on RXF 393 renal; 17.1% with SF-268 CNS. The growth in the assay on SF-295 CNS was -6.13% (active); in the assay on UACC-257 melanoma, -8.07% (active); with M14 melanoma, 0.878% (active).
As for `CCOC(=O)C12CCCC1=CC(=O)CC2` (centres undefined), the growth is 116% in the assay with DU-145 prostate; 89% in the assay on K-562 leukemia; 108% in the assay with MALME-3M melanoma; 111% in the assay on MDA-MB-231 breast; 113% in the assay on RXF 393 renal; 103% in the assay on SF-268 CNS. For the same compound, the results for the growth with SF-295 CNS, in the assay on UACC-257 melanoma and with M14 melanoma were 115%, 94.4% and 112%, respectively.
With `CCCCCCCCOC(=O)CC[C@@H](C)[C@H]1CC[C@H]2[C@@H]3[C@H](OC(=O)CCN)C[C@@H]4C[C@H](OC(=O)CCN)CC[C@]4(C)[C@H]3C[C@H](OC(=O)CCN)[C@]12C`, the growth in the assay with DU-145 prostate is 74.4%; in the assay with K-562 leukemia, -74.5% (active); with MALME-3M melanoma, 67.8%; with MDA-MB-231 breast, 69.3%; in the assay with RXF 393 renal, 109%; with SF-268 CNS, 69.7%. For the same compound, the growth with SF-539 CNS is 56.3%; in the assay on M14 melanoma, 84.4%.
For `CSc1ccc(N=C=C(c2ccccc2)c2ccccc2)cc1`, the growth in the assay with DU-145 prostate is 109%; in the assay on K-562 leukemia it was 60.4%; with MALME-3M melanoma, 105%; in the assay with MDA-MB-231 breast it was 84.7%; in the assay with RXF 393 renal it was 105%; in the assay on SF-268 CNS it was 95.8%. Besides, the growth in the assay on SF-295 CNS is 96.1%; in the assay with UACC-257 melanoma, 93.3%; in the assay on M14 melanoma, 80.4%.
